# From PubChem
# CYP2C19 act: increases human CYP2C19 enzyme activity. AID 1025. recombinant CYP2C19, luciferin-H EGE luminescence; active compounds read high; 0 = fully inhibited enzyme, 1 = untreated enzyme. 96,000 tested, under 10 active. activation factor at 5 µM;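 active means activation factor of at least 2 at 5 µM in the primary screen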;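 further: 0 = wells with 2.5 mM tranylcypromine and 1 = vehicle-only wells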
# CYP2C9 act: increases human cytochrome P450 2C9 activity. P11712. recombinant CYP2C9, luciferin-H conversion, luminescence; active compounds read high; factor 1 = untreated enzyme, 0 = blocked. activation factor at 5 µM. actives 1.4% (n = 96,000). AID 1024;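 active means activation factor of 2 or more for CYP2C9 at a 5 µM dose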;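 further: 0 = sulfaphenazole-blocked wells and 1 = vehicle-only wells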
# Target sequence (P11712 whole entry, looked up): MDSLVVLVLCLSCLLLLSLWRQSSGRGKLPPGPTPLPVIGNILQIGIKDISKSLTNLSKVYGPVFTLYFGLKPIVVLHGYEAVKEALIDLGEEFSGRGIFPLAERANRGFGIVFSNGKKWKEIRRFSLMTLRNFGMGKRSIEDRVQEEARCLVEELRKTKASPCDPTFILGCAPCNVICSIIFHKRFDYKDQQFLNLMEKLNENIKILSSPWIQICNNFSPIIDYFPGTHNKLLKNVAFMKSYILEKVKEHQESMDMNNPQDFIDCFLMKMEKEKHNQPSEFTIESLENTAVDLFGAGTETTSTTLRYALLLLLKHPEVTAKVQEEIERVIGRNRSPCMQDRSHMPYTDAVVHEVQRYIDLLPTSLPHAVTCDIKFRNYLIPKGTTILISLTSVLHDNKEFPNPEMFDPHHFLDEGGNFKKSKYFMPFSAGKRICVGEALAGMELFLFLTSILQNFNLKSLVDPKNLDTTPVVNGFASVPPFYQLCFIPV
# PostGolgi ctrl: growth of the yeast control strain, post-Golgi counter-screen; efflux-deficient yeast background strain, growth absorbance A615, 16 h; inhibition, % at 10 µM; actives 5% (n = 98,000)
# PostGolgi yeast: growth inhibition of a yeast mutant, post-Golgi transport screen; post-Golgi transport phenotypic cell assay; inhibition, % at 10 µM; actives 0.9% (n = 98,000); AID 739;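 further: yeast cells grown in 1536-well plates; yeast grown about 18 h at 30C before absorbance read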
# CYP2C19 inhib: blocks human cytochrome P450 2C19; P33261; CYP2C19 Supersomes, luciferin-H EGE luminescence, 30 min; inhibition, % at 5 µM; actives 21% (n = 96,000);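 active means CYP2C19 inhibition above a set limit at 5 µM in the primary screen, cut at about 50% in these data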;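 further: plate controls were negative control wells for no effect and 2.5 mM tranylcypromine positive control for full effect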
# CYP2C9 inhib: human CYP2C9 inhibition | P11712 | CYP2C9 Supersomes, luciferin-H conversion, luminescence | inhibition, % at 5 µM | actives 20% (n = 96,000);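 active means blocking of liver enzyme CYP2C9 beyond about 50% at 5 µM, limit read from the data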
# * hit, by the source's call; · = no result given. Rows were chosen to be rich in hits. Some 32% of all compounds tested hit in one or more screens of this group. Unless noted, no stated cut-off is given here; in the data, active means inhibition above about 30%; inactive means the rest.
SMILES,CYP2C19 act,CYP2C9 act,PostGolgi ctrl,PostGolgi yeast,CYP2C19 inhib,CYP2C9 inhib
O=C(NCc1ccccn1)c1cc(-n2cnnc2)ccc1Cl,0.9,1,-2,0,10,3
Clc1ccc(Cc2nn3c(Cn4nnc5ccccc54)nnc3s2)cc1,0.5,0.3,30,-3,48,73*
COc1ccc(-n2nc3c(c2NC(=O)c2cc(Br)ccc2Cl)CS(=O)C3)cc1 (configuration not stated),1.2,1.1,1,-3,-16,-10
Cc1cc(NC(=O)CSc2cn(C)c3ccccc23)no1,0.1,0.9,0,-10,95*,9
CCC(=O)n1nc(-c2cccnc2)nc1NCc1ccc(OC)cc1,0.3,0.4,6,12,73*,61*
Cc1nnc(SCC(=O)N2CCCCC2)s1,·,·,-2,4,·,·
Cc1ccc(N(CC(=O)NC2CCC(C)CC2)S(=O)(=O)c2cccnc2)cc1 (configuration not stated),0.5,0.7,13,-5,49,26
CCc1cc(=O)oc2cc(OCc3nn[nH]n3)ccc12,0.8,0.6,3,-2,23,40
Cc1ccc(S(=O)(=O)Nc2nc3ccccc3nc2NCc2ccco2)cc1,0.8,0,13,1,19,99*
COc1ccc(OC)c(C2CC(=O)c3c([nH]c(C(=O)OC(C)C)c3C)C2)c1 (configuration not stated),0.5,0.4,13,-5,46,58*
O=C1N/C(=N\N=C\c2cccnc2)SC1Cc1ccc(SC(F)F)cc1 (configuration not stated),1,0.5,3,3,2,53*
Cc1noc(C)c1CSc1nc2sc(C)c(C)c2c(=O)n1C1CCCC1,0.7,0.1,-3,7,29,90*
CC(=O)Nc1ccccc1-c1nc2ccc(C(=O)N3CCN(c4ccccc4)CC3)cc2[nH]c1=O,0.9,0.6,18,-8,13,41
Cc1ccccc1CSCC(=O)N/N=C/c1cccs1,0.4,0.7,18,0,61*,32
Nc1nc2ccc(N3CCOCC3)cc2s1,0.9,0.9,2,0,11,8
O=c1cc(C(Cl)(Cl)Cl)oc2c1ccc1ccccc12,0.4,0.4,53*,17,56*,65*
CCN(CC)CCNCc1ccc(-c2ccc(Cl)cc2)o1,0.8,1.1,11,1,16,-13
Cc1ccc2nc(Cl)c(CN(C(=O)c3cnccn3)C3CCCCC3)cc2c1,1,0.7,22,5,-2,30
Cc1cc(C(=O)C(=O)N(C)C)c(C)n1-c1ccc([N+](=O)[O-])cc1,0.3,1,20,5,72*,3
CCc1nc(NCCCCCO)c2nnn(Cc3ccccc3F)c2n1,0.6,0.4,3,-2,45,56*
C=CCNC(=S)NNC(=O)c1cccn(Cc2ccc(Cl)cc2Cl)c1=O,0.7,0.3,8,14,26,68*
O=C(OCC(=O)N1CCCC1)c1cncc(Br)c1,0.8,0.9,-3,1,17,6
O=C(CSc1nnc(COc2ccc(Cl)cc2)n1Cc1ccco1)c1ccccc1F,1,0.8,-1,10,4,17
CCC(c1nnnn1Cc1ccco1)N1CCC(C(N)=O)CC1 (configuration not stated),1,1.1,-6,15,2,-5
Cc1ccc2nc(-c3ccc(Br)o3)oc(=O)c2c1,0.9,0.9,9,36*,8,8
CC1Cc2ccccc2N1C(=O)CSc1ncccc1C(=O)O (configuration not stated),1.1,1.1,·,·,-10,-12
O=C(c1c(F)cccc1F)N(Cc1ccccn1)C1CC1,1,1.1,-2,-33,4,-7
O=C(NCc1ccccn1)C1CCCN(S(=O)(=O)c2cccc3nsnc23)C1 (configuration not stated),1.1,1,13,14,-13,-3
CCC(=O)N(CCc1ccccc1)Cc1cc2cc3c(cc2[nH]c1=O)OCO3,0.9,0.9,2,-6,8,12
COc1ccc(CC(NC(C)=O)C(=O)N2CCN(C(=O)Nc3ccc(Cl)cc3)CC2)cc1OC (configuration not stated),0.8,0.7,8,1,16,30
